# Measured potencies and affinities stand elsewhere. Inconclusive results are not listed. Active and inactive are the calls of the source.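 Rule for the calls: active = compounds that lower the signal with a fitted half-maximal concentration at most ten times the top valid dose; inconclusive = flat curve with moderate inhibition, or an unreliable fit; inactive = the rest.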
# Molecular target: CAAX prenyl protease 2 (Saccharomyces cerevisiae (strain ATCC 204508 / S288c)) (UniProt Q03530)
# Assay: inhibition of Rce1p peptide cleavage – biochemical, plate reader, dry powder retest, dose response (AID 588851)
# CAAX prenyl protease 2 (Saccharomyces cerevisiae (strain ATCC 204508 / S288c)), sequence (Q03530 whole entry, looked up): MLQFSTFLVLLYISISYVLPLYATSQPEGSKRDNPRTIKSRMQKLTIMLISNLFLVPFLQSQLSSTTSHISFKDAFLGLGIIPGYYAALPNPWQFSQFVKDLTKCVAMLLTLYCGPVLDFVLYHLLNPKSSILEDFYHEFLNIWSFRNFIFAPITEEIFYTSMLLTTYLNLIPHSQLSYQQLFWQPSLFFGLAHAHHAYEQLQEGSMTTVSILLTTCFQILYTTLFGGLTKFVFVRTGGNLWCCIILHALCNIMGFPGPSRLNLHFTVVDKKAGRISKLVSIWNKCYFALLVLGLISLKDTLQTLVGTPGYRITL
structure (smiles),measurement,value
O=C(CCNC(=O)N1CC(=O)Nc2ccccc21)NCCc1cccc(F)c1,outcome,inactive

# Source: PubChem BioAssay AID588851 (Broad Institute, 2011)
